# Reference: PubChem BioAssay
# For some of these results: Measured potencies and affinities stand elsewhere.
# Assay: restoration of touch response, mutant HTT neurons – whole organism, C. elegans mechanosensory neurons, N-terminal huntingtin (AID 1599)
# Settings: C. elegans polyQ-huntingtin mechanosensory neurons, stronger effect = higher value
row,SMILES,rescue above control
1,CC(=O)OCC(=O)[C@@]1(O)[C@H](C)CC2C3CCC4=CC(=O)C=C[C@]4(C)[C@@]3(F)[C@@H](O)C[C@@]21C (some centres undefined),1.81
2,Nc1ccn(C2O[C@H](CO)[C@@H](O)[C@H]2O)c(=O)n1 (some centres undefined),-6.6
3,C=C(C)[C@H]1CC=C(C(=O)O)CC1,-1.74
4,NC(COCc1ccccc1)C(=O)O (centres undefined),1.64
5,CC1(C)C2CC[C@]3(C)C(C(=O)C=C4[C@H]5C[C@@](C)(C(=O)O)CC[C@]5(C)CC[C@]43C)[C@@]2(C)CC[C@@H]1O (some centres undefined),0.7
6,CC1(C)C2CC[C@]3(C)C(C(=O)C=C4[C@@H]5C[C@@](C)(C(=O)O)CC[C@]5(C)CC[C@]43C)[C@@]2(C)CC[C@@H]1O (some centres undefined),12
7,COc1ccc([C@@H]2CC(=O)c3c(O)cc(O[C@@H]4O[C@H](CO[C@H]5O[C@@H](C)[C@H](O)[C@@H](O)[C@H]5O)[C@@H](O)[C@H](O)[C@H]4O)cc3O2)cc1O,-5.33
8,CC(=O)[C@@]1(O)CCC2C3C=C(Cl)C4=CC(=O)[C@@H]5CC5[C@]4(C)C3CC[C@@]21C (some centres undefined),12.8
9,CC(C)(C)NC[C@@H](O)COc1nsnc1N1CCOCC1,-14.1
10,CC(C)CC(NC(=O)CCN)C(=O)O (centres undefined),6.33
11,CC[C@H](C)C(=O)O[C@H]1CCC=C2C=C[C@H](C)C(CCC3C[C@@H](O)CC(=O)O3)[C@H]21 (some centres undefined),-3.11
12,NC[C@H]1O[C@H](O[C@H]2C(O[C@@H]3O[C@H](CO)[C@@H](O)[C@H]3O)[C@@H](O)[C@H](N)C[C@@H]2N)[C@H](N)[C@@H](O)[C@@H]1O (some centres undefined),-3.87
13,CC(=O)Oc1ccc2c(c1)CCC1C2CC[C@@]2(C)C1CC[C@@H]2OC(C)=O (some centres undefined),6.23
14,C1CCN2C[C@H]3C[C@H](CN4CCCC[C@@H]34)[C@H]2C1,-2.03
15,CC1CCC2(OC1)OC1CC3C4CC[C@H]5C[C@@H](O)CC[C@]5(C)C4CC(=O)[C@]3(C)C1C2C (some centres undefined),-2.31
16,CCCC(=O)Nc1ncnc2c1ncn2C1O[C@@H]2COP(=O)(O)O[C@H]2[C@H]1OC(=O)CCC (some centres undefined),1.51
17,CC(=O)O[C@@H]1CC2C(C)(C)C(=O)C=C[C@]2(C)C2CC[C@@]3(C)[C@H](c4ccoc4)OC(=O)[C@H]4O[C@]43[C@@]21C (some centres undefined),-3.01
18,CC(=O)N[C@@H]1[C@@H](C(O)[C@H](O)CO)O[C@](O)(C(=O)O)C[C@@H]1O (some centres undefined),-7.75
19,CC(C)Oc1ccc2c(=O)cc(-c3ccccc3)oc2c1,6.51
20,COc1ccc(-c2cc(=O)c3c(O)cc(O[C@@H]4O[C@H](CO[C@H]5O[C@H](C)[C@@H](O)[C@H](O)[C@@H]5O)[C@@H](O)[C@H](O)[C@H]4O)cc3o2)cc1O,-9.51
21,C[N+]1(C)C2CC(OC(=O)[C@@H](CO)c3ccccc3)CC1C1OC12 (some centres undefined),-0.68
22,COC1=CC(C)[C@@H]2C[C@H]3OC(=O)C[C@H]4C(C)=C(OC)C(=O)C([C@@]34C)[C@@]2(C)C1=O (some centres undefined),-7.37
23,NC(Cc1ccc(F)cc1)C(=O)O (centres undefined),3.95
24,COC(=O)C(N)CS (centres undefined),-5.25

# Assay: blockers of cytochrome c efflux from mitochondria – biochemical, purified mitochondria (AID 1603);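 also: mouse liver mitochondria challenged with calcium chloride; signal normalized to the plate average as 100%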
# Settings: stronger effect = lower value
row,SMILES,cytochrome c release ratio
1,CC(=O)OCC(=O)[C@@]1(O)[C@H](C)CC2C3CCC4=CC(=O)C=C[C@]4(C)[C@@]3(F)[C@@H](O)C[C@@]21C (some centres undefined),1.17
2,Nc1ccn(C2O[C@H](CO)[C@@H](O)[C@H]2O)c(=O)n1 (some centres undefined),1.18
3,C=C(C)[C@H]1CC=C(C(=O)O)CC1,0.96
4,NC(COCc1ccccc1)C(=O)O (centres undefined),0.75
5,CC1(C)C2CC[C@]3(C)C(C(=O)C=C4[C@H]5C[C@@](C)(C(=O)O)CC[C@]5(C)CC[C@]43C)[C@@]2(C)CC[C@@H]1O (some centres undefined),1.2
6,CC1(C)C2CC[C@]3(C)C(C(=O)C=C4[C@@H]5C[C@@](C)(C(=O)O)CC[C@]5(C)CC[C@]43C)[C@@]2(C)CC[C@@H]1O (some centres undefined),0.78
7,COc1ccc([C@@H]2CC(=O)c3c(O)cc(O[C@@H]4O[C@H](CO[C@H]5O[C@@H](C)[C@H](O)[C@@H](O)[C@H]5O)[C@@H](O)[C@H](O)[C@H]4O)cc3O2)cc1O,0.96
8,CC(=O)[C@@]1(O)CCC2C3C=C(Cl)C4=CC(=O)[C@@H]5CC5[C@]4(C)C3CC[C@@]21C (some centres undefined),1.45
9,CC(C)(C)NC[C@@H](O)COc1nsnc1N1CCOCC1,1.02
10,CC(C)CC(NC(=O)CCN)C(=O)O (centres undefined),1.04
11,CC[C@H](C)C(=O)O[C@H]1CCC=C2C=C[C@H](C)C(CCC3C[C@@H](O)CC(=O)O3)[C@H]21 (some centres undefined),1.24
12,NC[C@H]1O[C@H](O[C@H]2C(O[C@@H]3O[C@H](CO)[C@@H](O)[C@H]3O)[C@@H](O)[C@H](N)C[C@@H]2N)[C@H](N)[C@@H](O)[C@@H]1O (some centres undefined),0.95
13,CC1=C2C(=CO[C@H](C)[C@H]2C)C(=O)C(C(=O)O)=C1O,0.99
14,CC(=O)Oc1ccc2c(c1)CCC1C2CC[C@@]2(C)C1CC[C@@H]2OC(C)=O (some centres undefined),1
15,C1CCN2C[C@H]3C[C@H](CN4CCCC[C@@H]34)[C@H]2C1,1.05
16,CC1CCC2(OC1)OC1CC3C4CC[C@H]5C[C@@H](O)CC[C@]5(C)C4CC(=O)[C@]3(C)C1C2C (some centres undefined),1.08
17,CCCC(=O)Nc1ncnc2c1ncn2C1O[C@@H]2COP(=O)(O)O[C@H]2[C@H]1OC(=O)CCC (some centres undefined),0.87
18,CC(=O)O[C@@H]1CC2C(C)(C)C(=O)C=C[C@]2(C)C2CC[C@@]3(C)[C@H](c4ccoc4)OC(=O)[C@H]4O[C@]43[C@@]21C (some centres undefined),1.1
19,CC(=O)N[C@@H]1[C@@H](C(O)[C@H](O)CO)O[C@](O)(C(=O)O)C[C@@H]1O (some centres undefined),0.26
20,CC(C)Oc1ccc2c(=O)cc(-c3ccccc3)oc2c1,0.9
21,COc1ccc(-c2cc(=O)c3c(O)cc(O[C@@H]4O[C@H](CO[C@H]5O[C@H](C)[C@@H](O)[C@H](O)[C@@H]5O)[C@@H](O)[C@H](O)[C@H]4O)cc3o2)cc1O,0.94
22,C[N+]1(C)C2CC(OC(=O)[C@@H](CO)c3ccccc3)CC1C1OC12 (some centres undefined),0.94
23,COC1=CC(C)[C@@H]2C[C@H]3OC(=O)C[C@H]4C(C)=C(OC)C(=O)C([C@@]34C)[C@@]2(C)C1=O (some centres undefined),0.85
24,NC(Cc1ccc(F)cc1)C(=O)O (centres undefined),0.78
25,COC(=O)C(N)CS (centres undefined),1.33
